Compound activity (PubChem)
NTMT1 inh = Primary qHTS for Inhibitors of N-terminal methyltransferase 1 (NTMT1): MTaseGlo Assay; N-terminal Xaa-Pro-Lys N-methyltransferase 1 (Homo sapiens), Q9BV86; NTMT1 MTase-Glo SAH luminescence, purified enzyme; Potency, µM (titrated, usually from 114 µM), hits mostly inhibitors; hit rate 2.5% among 59,000; AID 1645870, 2021; note: nearly all actives have a fitted effect of over 65% in size
Target sequence (Q9BV86 whole entry, looked up): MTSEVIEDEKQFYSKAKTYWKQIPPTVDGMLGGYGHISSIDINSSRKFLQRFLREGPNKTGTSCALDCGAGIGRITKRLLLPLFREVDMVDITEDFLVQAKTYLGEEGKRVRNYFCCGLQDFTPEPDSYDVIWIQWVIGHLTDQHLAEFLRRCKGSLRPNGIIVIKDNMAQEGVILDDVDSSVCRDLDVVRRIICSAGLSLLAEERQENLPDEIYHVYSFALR
GALK inh = qHTS Assay for Inhibitors of Human Galactokinase (GALK): NCGC Sytravon Library Screen. P51570. recombinant GALK, Kinase-Glo ATP luminescence, 1 h. Potency, µM (top dose mostly 57.5 µM), actives largely listed as inhibitors. 44,000 tested, under 10 active. AID 1347072, 2019
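Human GALK (5 nM) was incubated with 35 uM ATP and 100 uM galactose in 20 mM HEPES pH 8.0 with MgCl2, NaCl, DTT and BSA for 1 h at room temperature. Remaining ATP was measured by Kinase-Glo Plus luminescence.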
FH mod = Identification of activators of human fumarate hydratase by quantitative high-throughput screening; Fumarate hydratase, mitochondrial (Homo sapiens), P07954; FH coupled MDH/diaphorase resazurin fluorescence, 15 min; hit rate 0.22% among 54,000; Potency, µM (titrated, usually from 79.9 µM), actives largely listed as inhibitors; note: the screen sought activators but most active calls are inhibition curves; nearly all actives have a fitted effect of over 45% in size
PTAP-TSG101 blk = qHTS Validation Assay for Inhibitors of HIV-1 Budding by Blocking the Interaction of PTAP/TSG101: Sytravon Library Screen | Potency, µM (highest dose often 115 µM), usual class: inhibitors | AID 1347069, 2019 | Tumor susceptibility gene 101 protein (Homo sapiens), Q99816 | 44,000 tested, under 10 active | Fluorescence polarization, FITC-PTAP peptide/Tsg101, 20 min
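Fluorescence polarization: Tsg101 binding domain (10 uM final) in 10 mM HEPES pH 7.5, 0.15 M NaCl, 0.01% Tween 20, 3 mM EDTA, 0.1 mM TCEP; compounds pinned; FITC-PTAP peptide 50 nM final; 20 min, r.t.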
B2AR arrestin ag = qHTS assay of beta-arrestin-biased ligands of beta2-adrenergic receptor: NCGC Sytravon Library Screen. Potency, µM (series often up to 46.1 µM), most hits filed as activators. Beta-2 adrenergic receptor (Homo sapiens), P07550. HTLA Tango cells, beta-arrestin recruitment, luciferase luminescence, 18 h. 44,000 tested, under 10 active. AID 1347077, 2019
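Tango cells (recombinant beta2-AR, beta-arrestin, tTA-driven luciferase), 1500/well in DMEM 1% FBS, treated 18 h at 37 °C with compounds up to 46 µM; luciferin mix added, luminescence read after 15 min; %activity curves fitted and curve-classed.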
DYRK1A KinaseGlo = Assay for Inhibitors of Dual-Specificity Tyrosine-(Y)-Phosphorylation Regulated Kinase 1A (Kinase-Glo assay); Potency, µM (doses to about 76.9 µM), actives largely listed as inhibitors; recombinant DYRK1A, Kinase-Glo ATP depletion luminescence; AID 2705, 2010; hit rate 80% among 100; shares compounds with NTMT1 inh
Sfp PPTase inh = qHTS Assay for Inhibitos of Bacillus subtilis Sfp phosphopantetheinyl transferase (PPTase): Chemistry Optimization Followup | AID 540350, 2011 | hit rate 78% among 230 | shares compounds with NTMT1 inh | purified Sfp PPTase enzyme activity, qHTS | Potency, µM (titrated, usually from 114 µM), most hits filed as inhibitors
HM489 growth = qHTS for Inhibitos of Bacillus subtilis Sfp phosphopantetheinyl transferase (PPTase): Chemistry Optimization Followup in B. Subtilis HM489. hit rate 50% among 220. Potency, µM (doses to about 114 µM), most hits filed as inhibitors. B. subtilis HM489 (acpS-) growth, BacTiter-Glo, 5 h. shares compounds with NTMT1 inh
Sfp gel opt = Gel-Based Assay for Inhibitos of Bacillus subtilis Sfp phosphopantetheinyl transferase (PPTase): Chemistry Optimization Followup; shares compounds with NTMT1 inh; purified Sfp PPTase, gel-based product detection; Potency, µM (titrated, usually from 250 µM), hits mostly inhibitors; hit rate 54% among 220; AID 540355, 2011
Sfp inh gel = qHTS Assay for Inhibitors of Bacillus subtilis Sfp phosphopantetheinyl transferase (PPTase): Gel Based Assay. purified Sfp PPTase, gel-based product detection. Potency, µM (highest dose often 250 µM), hits mostly inhibitors. hit rate 90% among 45. AID 602362, 2012. shares compounds with NTMT1 inh
Sfp SAR2 = qHTS Assay for Inhibitors of Bacillus subtilis Sfp phosphopantetheinyl transferase (PPTase): SAR Round 2; AID 602370, 2012; shares compounds with NTMT1 inh; purified Sfp enzyme, PPTase activity, qHTS; Potency, µM (top dose mostly 57.1 µM), actives largely listed as inhibitors; hit rate 87% among 230
hGST A1-1 inh = qHTS Assay for Inhibitors of Bacillus subtilis Sfp phosphopantetheinyl transferase (PPTase): SAR in hGST A1-1; shares compounds with NTMT1 inh; hGST A1-1 enzyme activity counter-screen, qHTS; Potency, µM (highest dose often 114 µM), most hits filed as inhibitors; 55 tested, under 10 active
HSD17B4 inh = Extended Characterization of HPGD Inhibitors: Counterscreen Against HSD17b4. shares compounds with NTMT1 inh. purified HSD17B4, estradiol/NAD+, NADH fluorescence. Potency, µM (highest dose often 57.1 µM), most hits filed as inhibitors. hit rate 10% among 230. AID 743187, 2013
ALDH1A1 counter = Extended Characterization of HPGD Inhibitors: Counterscreen Against ALDH1A1 | shares compounds with NTMT1 inh | recombinant ALDH1A1, NADH fluorescence, propionaldehyde/NAD+ | Potency, µM (highest dose often 57.1 µM), usual class: inhibitors | hit rate 93% among 230 | AID 743195, 2013
NNMT inh = Counterscreen qHTS for Inhibitors of N-terminal methyltransferase 1 (NTMT1): NNMT MTaseGlo assay | hit rate 10% among 120 | shares compounds with NTMT1 inh | NNMT MTase-Glo luminescence, SAH detection | Potency, µM (top dose mostly 57.1 µM), usual class: inhibitors
Target sequence (P40261 whole entry, looked up): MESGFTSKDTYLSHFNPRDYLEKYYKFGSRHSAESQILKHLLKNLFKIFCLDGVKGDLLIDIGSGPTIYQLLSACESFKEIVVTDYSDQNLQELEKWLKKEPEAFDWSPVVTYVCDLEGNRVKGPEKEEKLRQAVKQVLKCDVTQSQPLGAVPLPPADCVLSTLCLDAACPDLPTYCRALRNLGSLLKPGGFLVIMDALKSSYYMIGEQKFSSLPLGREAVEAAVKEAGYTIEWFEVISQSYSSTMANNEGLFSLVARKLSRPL
Numbers stand for hits; 0 = inactive; ? = inconclusive; - = no result given. This is one part of a sample in which hits are shown more often than they occur. Calls come from the whole dose curve; as a rule, active = well fitted curve in the direction sought with a large enough effect; inconclusive = small, poorly fitted or top-dose-only effect, or another doubt; inactive = no such curve, though single readings can be large; an effect the other way counts as inactive or inconclusive.

SMILES	NTMT1 inh	GALK inh	FH mod	PTAP-TSG101 blk	B2AR arrestin ag	others
CC1=C(C(=O)n2ccc3ccccc32)C(c2ccccc2Br)N=C(Nc2nc3ccccc3o2)N1 (stereo not given)	0	-	-	-	-
COc1cccc(NC(=S)N2CCN(c3ccc4ccccc4n3)CC2)n1	0	-	-	-	-	Sfp PPTase inh=47µM;HM489 growth=?;Sfp gel opt=0;Sfp SAR2=36µM;HSD17B4 inh=27µM;ALDH1A1 counter=24µM
CCOC(=O)c1ccoc1-c1ccc2ncnc(NCc3csc(C)n3)c2c1	0	-	-	-	-	DYRK1A KinaseGlo=0
FC(F)(F)c1cccc(N2CCN(C(=S)Nc3ccc4ccccc4n3)CC2)c1	-	-	-	-	-	Sfp PPTase inh=5.9µM;HM489 growth=?;Sfp gel opt=0.32µM;Sfp SAR2=10µM;HSD17B4 inh=0;ALDH1A1 counter=6.8µM
Cc1cccc(-c2[nH]c(C(C)(C)C)nc2-c2ccc3c(c2)OCO3)n1	0	-	0	-	-
COc1cc(N2CCC(O)CC2)ccc1Nc1nc(Nc2ccccc2S(=O)(=O)C(C)C)c2[nH]cnc2n1	0	-	0	-	-	NNMT inh=?
CCC(C(C)O)n1ncn(-c2ccc(N3CCN(c4ccc(OCC5COC(Cn6cncn6)(c6ccc(F)cc6F)C5)cc4)CC3)cc2)c1=O (stereo not given)	0	-	0	-	-
COc1cccc(NC(=S)N2CCN(c3cc(Cl)cc(Cl)c3)CC2)n1	?	-	-	-	-	Sfp PPTase inh=?;HM489 growth=0;Sfp gel opt=?;Sfp inh gel=0;Sfp SAR2=?;hGST A1-1 inh=1.9µM;HSD17B4 inh=0;ALDH1A1 counter=8.6µM
Cc1cc(C)nc(NC(=S)N2CCN(c3nccc4ccccc34)CC2)c1	?	-	-	-	-	Sfp PPTase inh=2.6µM;HM489 growth=?;Sfp gel opt=0;Sfp SAR2=9.1µM;HSD17B4 inh=0;ALDH1A1 counter=9.6µM
CCC[C@@H]1C[C@@H](C(=O)N[C@H](C(C)Cl)[C@H]2O[C@H](SC)[C@H](O)[C@@H](O)[C@H]2O)N(C)C1 (stereo not given in full)	0	-	0	-	-
COc1cccc(CN(C(=O)c2oc3ccccc3c2C)C2CCS(=O)(=O)C2)c1 (stereo not given)	0	0	0	0	0
Cc1cc(C(=O)N2CCN(c3ccccc3F)CC2)c2c(C)nn(-c3ccccc3)c2n1	0	0	0	0	0
Cc1cc(C)nc(NC(=S)N2CCN(c3ccncc3)CC2)c1	?	-	-	-	-	Sfp PPTase inh=?;HM489 growth=0;Sfp gel opt=0;Sfp SAR2=3.2µM;HSD17B4 inh=0;ALDH1A1 counter=30µM
CNS(=O)(=O)c1ccccc1Nc1nc(Nc2ccc(N3CCN(C)CC3)cc2OC)ncc1Br	?	-	0	-	-
Oc1ccc(-c2ccccc2F)c2cccnc12	0	-	-	-	-
Cc1cc(C)nc(NC(=S)N2CCN(c3nsc4ccccc34)CC2)c1	?	-	-	-	-	Sfp PPTase inh=3.7µM;HM489 growth=?;Sfp gel opt=6.3µM;Sfp SAR2=1µM;HSD17B4 inh=0;ALDH1A1 counter=22µM
